Compound activity deposited in PubChem by National Center for Advancing Translational Sciences (NCATS).
Rows were chosen to be rich in hits. Some 2.2% of all compounds tested hit in one or more screens of this group.
aSyn rescue: qHTS of alpha-syn Inhibitors. Yeast expressing alpha-synuclein, growth rescue, BacTiter-Glo, 24 h. Potency, µM (doses to about 46.1 µM), actives largely listed as activators. 0.14% of 370,000 active. AID 652106, 2013; note: nearly all actives have a fitted effect of over 65% in size
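Screening used galactose-induced yeast with toxic alpha-synuclein levels, exposed to compound for 24 hr at 30 deg C. Cell growth, read with BacTiter-Glo luminescence, gave the measured signal.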
Abeta yeast res: qHTS for compounds that reverse cellular toxicity of Amyloid beta (A-beta) peptide in yeast: Primary Screen; yeast expressing A-beta42, growth rescue, OD600, 48 h; response scale: 0% DMSO, 100% iron-clioquinol control; Potency, µM (top dose mostly 46.1 µM), actives largely listed as activators; 0.063% of 410,000 active; AID 1347071, 2019; note: nearly all actives have a fitted effect of over 55% in size
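Yeast A-beta toxicity model in growth medium with pinned compounds, 48 h at 30 C; growth read as absorbance at 600 nm. Normalized to FeCl3/clioquinol equimolar mix (positive) and DMSO (negative).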
Mito fusion act: qHTS Assay for Small Molecule Inhibitors of Mitochondrial Division or Activators of Mitochondrial Fusion. S. cerevisiae fusion-defective mutant growth rescue, CellTiterGlo 48 h. Potency, µM (series often up to 46.1 µM), most hits filed as activators. 0.23% of 320,000 active; note: nearly all actives have a fitted effect of over 45% in size
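S. cerevisiae fusion-defective temperature-sensitive mutants (e.g. fzo1-1, mgm1-5) grown 48 h at 37C in YPEG (ethanol/glycerol non-fermentable) medium with 23 nl compound per well; growth rescue read as CellTiterGlo luminescence.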
FUS suppressor: qHTS for Suppressors of FUS Proteinopathy: Primary screen using FUS-linked yeast assay. AID 1347120, 2019. S. cerevisiae FUS-expressing, growth rescue, OD600, 24 h. Potency, µM (doses to about 76.6 µM), most hits filed as activators. 0.24% of 390,000 active; note: nearly all actives have a fitted effect of over 55% in size
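Compound concentration series was pinned onto galactose-induced FUS-expressing yeast seeded at OD 0.005. Plates sat 24hr at 30C; absorbance at 600 nm gave growth. DMSO served as background control.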
TDP43 rescue: qHTS of TDP-43 Inhibitors. TDP-43 expressing yeast growth rescue, BacTiter-Glo, 24 h. Potency, µM (top dose mostly 46.1 µM), usual class: activators. 1.8% of 410,000 active. AID 652104, 2013; note: nearly all actives have a fitted effect of over 50% in size
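In this qHTS, compounds that restore growth of yeast expressing TDP-43 appear as activators. Cells (OD600=0.02, galactose medium, raffinose-pregrown) are incubated with compound 24 hr at 30 deg C and growth is quantified by BacTiter-Glo.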
Numbers stand for hits; i = inactive; ? = inconclusive; nt = no result shown; ! = a repeat was not active; [ ] = dose if it differs, or a comment. Calls come from the whole dose curve; as a rule, active = well fitted curve in the direction sought with a large enough effect; inconclusive = small, poorly fitted or top-dose-only effect, or another doubt; inactive = no such curve, though single readings can be large; an effect the other way counts as inactive or inconclusive.

SMILES	aSyn rescue	Abeta yeast res	Mito fusion act	FUS suppressor	TDP43 rescue
OC(c1ccc(F)cc1)c1nc(-c2cc3ccccc3o2)cs1 (stereo not drawn)	?	?	nt	i	25µM
COc1cccc(=O)c2c(C)n(C)c(C)c12	i	i	i	28.2µM	i
O=C(c1ccc2c(=O)n(CC3CCCO3)c(=S)[nH]c2c1)N1CCN(C(=O)c2ccco2)CC1 (stereo not drawn)	i	nt	nt	nt	nt
CC(=O)c1ccc(NC(=O)N2CCN(c3cccc(Cl)c3)CC2)cc1	i	i	i	i	13µM
COc1ccc(-c2nc3scc(CCNS(=O)(=O)c4c(C)cc(C)cc4C)n3n2)cc1OC	nt	i	nt	i	22.4µM
Cc1nc2sccn2c(=O)c1CCN1CCC(=C(c2ccccc2)c2ccc(F)cc2)CC1	i	nt	18µM!	nt	nt
CCc1ccc2occ(CC(=O)Nc3nnc(C)s3)c2c1	nt	i	nt	i	i
Cc1cc(C)cc(Nc2c3c(nc4ncnn24)CCC3)c1	?	i	i	i	?
O=S(=O)(Nc1ccccc1Br)c1cccc2cccnc12	i	i	nt	i	i
C[C@H]1CN([C@@H](C)CO)S(=O)(=O)c2ccc(Br)cc2O[C@H]1CN(C)S(=O)(=O)c1ccccc1F	i	i	nt	i	i
CC(C)c1ccc(/C=N/Nc2ccc(C(=O)O)cc2)cc1	i	i	i	i	11.2µM
CCN(CC)c1ccc(C(=C2C=CC(=[N+](CC)CC)C=C2)c2ccc(S(=O)(=O)O)cc2S(=O)(=O)[O-])cc1	i	i	nt	32µM	i
CC(=O)Cn1c(N2CCC(Cc3ccccc3)CC2)nc2c1c(=O)[nH]c(=O)n2C	i	i	i	i	i
CC(=O)c1ccccc1NC(=O)COC(=O)c1c(C)nn(-c2ccccc2)c1C	i	i	i	i	i
O=C(O)/C=C/C(=O)Nc1cccc2c1-c1ccccc1C2=O	i	i	nt	nt	20µM
Cc1cc(Nc2cccc(Cl)c2)nc2ccc(NC(=O)c3ccc(F)cc3Cl)cc12	nt	i	nt	?	20µM
COc1cccc(OCc2nc3ccccc3n2Cc2ccccc2)c1	nt	?	nt	i	22µM
COc1ccc(C(C)=O)cc1COC(=O)c1ccc(OCc2c(C)noc2C)cc1	i	i	i	i	i
CC1(C)Cc2ccccc2-c2nc3ccccc3c(=O)n21	i	i	i	i	12.6µM
O=C(Nc1ccc(Br)cc1)C1CCCN1S(=O)(=O)c1ccc(F)cc1 (stereo not drawn)	nt	i	nt	i	22µM
COc1ccc(-c2cnc3c(NC=O)cc(-c4ccccc4)cn23)cc1OC	i	i	nt	i	?
O=C(c1ccc(Sc2cccc(Cl)c2)c([N+](=O)[O-])c1)N1CCN(c2ccccn2)CC1	?	5.01µM	?	i	22.4µM
CCN(CC)C(=O)CC[C@@H]1CC[C@]2(CCCN(Cc3cccc4ccccc34)C2)O1	nt	nt	nt	i	nt
COc1ccc(-c2sc3ccccc3c2-c2ccc(OCCN(C)C)cc2)cc1	i	i	nt	i	i
O=C(c1cc(C2CC2)nn1-c1ccccc1)N1CCN(c2ccccc2O)CC1	i	i	nt	?	18µM
SMILES	aSyn rescue	Abeta yeast res	Mito fusion act	FUS suppressor	TDP43 rescue
COCCOC(=O)c1c(C)oc2ccc(OCc3ccccc3)cc12	i	i	11µM	i	i
O=C(O)c1cc(N/N=C/c2ccncc2)ccc1Cl	i	i	i	i	i
O=C(O)c1ccc(N/N=C/c2ccc(OC(=O)c3ccccc3Cl)cc2)cc1	i	i	i	i	i
Cc1cccc(Cc2cnc(NC(=O)C3Cc4ccc(C)cc4C(=O)O3)s2)c1 (stereo not drawn)	i	i	nt	i	i
COc1ccc(C2=CC(=O)C[C@H](c3ccc(F)cc3)C2)c(OC)c1	i	i	?	?	22µM
Cc1nc(-c2ccc(F)cc2)sc1CCNC(=O)c1ccc(OC(C)C)cc1	nt	i	nt	i	16µM
O=S(=O)(NCc1ccccc1)c1ccc(Br)s1	i	i	i	i	11.2µM
C=C(C)Cn1c(N2CCC(Cc3ccccc3)CC2)nc2c1c(=O)[nH]c(=O)n2C	i	i	16µM	i	i
CCOc1ccccc1/C=N/OCC(=O)NCc1ccc(F)cc1	i	i	i	i	22µM
COc1cc2c(cc1OC)C(COc1ccc(F)cc1)N(C(=O)Cc1ccc(F)cc1)CC2 (stereo not drawn)	nt	i	nt	i	nt
O=C1CCN(Cc2ccccc2)S(=O)(=O)c2ccccc21	i	i	i	i	i
CCOc1cc(-c2nc3ccccc3s2)ccc1O	i	i	i	i	13µM
COC(=O)c1ccc(Nc2nc(-c3ccc(C)cc3)nc3ccccc23)cc1	nt	i	nt	i	14µM
CC1CN(C(=O)Nc2ccc3snnc3c2)c2ccccc21 (stereo not drawn)	i	i	?	i	16µM
CCOc1ccc(-c2nc3n(c(=O)c2C#N)CCCS3)cc1	i	i	i	i	i
Oc1ccc(Oc2ccc(Oc3ccc(O)cc3)cc2)cc1	i	i	i	i	20µM
Cc1cc(C)nc(N/C(=N\S(=O)(=O)Cc2ccccc2)Nc2ccccc2Br)n1	i	i	22.4µM	i	i
O=C1C2C3C=CC(C3)C2C(=O)N1CN(Cc1ccccc1)CN1C(=O)C2C3C=CC(C3)C2C1=O (stereo not drawn)	i	i	i	i	5.6µM
O=C(NCc1cccc(Br)c1)c1cc(-c2ccccc2)nn1CC1CC(c2cccc([N+](=O)[O-])c2)=NO1 (stereo not drawn)	i	i	nt	32µM	i
CCOC(=O)Nc1ccc2c(c1)[C@@]1(CC(=O)N(CC(C)C)C1c1ccccc1)C(=O)N2C (stereo partly drawn)	nt	nt	nt	i	nt
CCCC(=O)N1CCc2cc(OC)c(OC)cc2C1COc1ccc(C(=O)OC)cc1 (stereo not drawn)	i	i	nt	?	i
Cc1c(C(=O)N2CCN(c3cccc(Cl)c3)CC2)cccc1[N+](=O)[O-]	i	?	i	i	22µM
CCOC(=O)c1nc2sc3c(c2c(=O)[nH]1)CCCC3	i	i	i	nt	i
CCOC(=O)C1CCN(CC(C)(C)NS(=O)(=O)c2ccc(Cl)cc2)CC1	i	i	i	i	i
Cc1ccc(-c2nc(C(=O)NCc3ccccc3Cl)c3n2CCCCC3)cc1	i	i	nt	?	35µM
CN(C)S(=O)(=O)c1ccc(N2CCCC2)c(C(=O)N2CCN(S(=O)(=O)c3ccc(F)c(F)c3)CC2)c1	i	i	nt	28µM	i
CCOC(=O)c1c(NC(C)=O)sc2c(O)c(Br)cc(Br)c12	i	i	?	nt	13µM
COc1cc(C(O)c2nc(-c3ccccc3)cs2)ccc1F (stereo not drawn)	?	i	nt	i	i
Cc1nc2ccc(NC(=O)c3cccc(C(F)(F)F)c3)cc2o1	i	i	i	i	11µM
CCOc1ccc(N(CC)C(=O)Cc2c(C(=O)O)n(C)c3ccccc23)cc1	i	?	i	i	i
